# PubChem BioAssay (NCATS)
# Records with an inconclusive call do not appear. Activity calls are given as the source filed them. Unless noted, calls come from the whole dose curve; as a rule, active = well fitted curve in the direction sought with a large enough effect; inconclusive = small, poorly fitted or top-dose-only effect, or another doubt; inactive = no such curve, though single readings can be large; an effect the other way counts as inactive or inconclusive.
# Key:
# [1] = Quantitative High-Throughput drug screen in 47 multiple myeloma cell lines against the NCATS MIPE library collection: PE2_PLB cell viability assay (AID 1919869); note: nearly all actives have a fitted effect of over 35% in size; note: potency is the fitted concentration of half-maximal effect
# Summary of the method: (§1)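 Myeloma cells (500/well) treated with MIPE 4.0 compounds for 48 h at 37 °C, 5% CO2. Viability read as ATP via CellTiter-Glo luminescence after 5 min at RT; DMSO-only wells = 100%, media-only = 0% viability.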
# [2] = Quantitative High-Throughput drug screen in 47 multiple myeloma cell lines against the NCATS MIPE library collection: PCM6_Riken cell viability assay (AID 1919870); note: nearly all actives have a fitted effect of over 30% in size; note: potency is the fitted concentration of half-maximal effect
# Summary of the method: as §1
# [3] = Quantitative High-Throughput drug screen in 47 multiple myeloma cell lines against the NCATS MIPE library collection: RPMI8226_ATCC cell viability assay (AID 1919871); note: nearly all actives have a fitted effect of over 30% in size; note: potency is the fitted concentration of half-maximal effect
# Summary of the method: as §1
# [4] = qHTS drug screen for cell cycle checkpoint inhibitors in PARPi-resistant BRCA-mutant ovarian cancer cell lines. (AID 1963452; calls by dose curve); settings: PEO1/OlaR viability, CellTiter-Glo luminescence, 96 h, stronger effect = lower value
# Summary of the method: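 PEO1, PEO4 and PEO1/OlaR ovarian cancer cells, 600 per well, exposed 96 h at 37C to a dilution series. Viability read by CellTiter-Glo luminescence, normalized to DMSO and empty wells; activity summarized as Z-AUC.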
# [5] = Quantitative High-Throughput drug screen in 47 multiple myeloma cell lines against the NCATS MIPE library collection: OPM2_DSMZ cell viability assay (AID 1919872); note: nearly all actives have a fitted effect of over 30% in size
# Summary of the method: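 Relative luminescence from CellTiter-Glo served as the viability signal, referenced to DMSO-treated (100%) and cell-free medium (0%) controls. Treatment lasted 48 hours at 37C with 500 cells per well.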
# [6] = Quantitative High-Throughput drug screen in 47 multiple myeloma cell lines against the NCATS MIPE library collection: KMS28BM_JCRB cell viability assay (AID 1919874); note: nearly all actives have a fitted effect of over 35% in size
# Summary of the method: as §1
# [7] = qHTS for identification of novel therapeutic agents for treatment of microphthalmiaassociated transcription factor (MiT) renal cell carcinoma (RCC) (AID 1963991); settings: CellTiter-Glo, 48 h, stronger effect = lower value
# Summary of the method: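 Three TFE3-fusion RCC cell lines (UOK109, UOK124, UOK145), 500 cells/well, were exposed to the 1912-compound MIPE 4.0 library for 48 hours at 37 C. Viability was read by CellTiter-Glo luminescence, normalised to DMSO (100%) and empty wells (0%), with 11-concentration curve fits.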
# [8] = Quantitative High-Throughput drug screen in 47 multiple myeloma cell lines against the NCATS MIPE library collection: KMS11_JCRBsus cell viability assay (AID 1919873); note: nearly all actives have a fitted effect of over 50% in size
# Summary of the method: as §1
# [9] = molecular target: Cytochrome P450 2D6 (Homo sapiens) (UniProt P10635); assay: qHTS for inhibitors of CYP2D6 against the NCATS DSHEA and TCM libraries (AID 1919972); note: % is set by controls: 0 for no effect and ±100 for the full control effect
# Summary of the method: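 Steps: enzyme plus luciferin substrate dispensed; test substances pinned; 15 min RT; 1x NADPH regenerating solution added, 30–45 min RT protected from light; detection reagent, 30 min RT; luminescence measured. Minus-enzyme wells as background.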
# [10] = molecular target: Cytochrome P450 2C19 (Homo sapiens) (UniProt P33261); assay: qHTS for inhibitors of CYP2C19 against the NCATS DSHEA and TCM libraries (AID 1919974);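 note: luminescence from luciferin released by CYP2C19 oxidation of a pro-luciferin substrate; potency is the fitted concentration of half-maximal effect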
# Summary of the method: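 Light output from converted D-luciferin reports remaining CYP activity. Compounds preincubate with enzyme and substrate for 15 min; NADPH regeneration (1x final) runs the reaction for 30-45 min.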
# [11] = KB-3-1 P-gp reporter qHTS against the NCATS DSHEA and TCM libraries (AID 1919975); note: 0% is about no effect
# Summary of the method: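 72 h exposure of KB-3-1 cells (DMEM, 10% FBS) to DSHEA/TCM samples, concentration-response; cell viability measured as CellTiter-Glo luminescence after 30 min at room temperature.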
# [12] = molecular target: Cytochrome P450 1A2 (Homo sapiens) (UniProt P05177); assay: qHTS for inhibitors of CYPIA2 against the NCATS DSHEA and TCM libraries (AID 1919976);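 note: light from luciferin formed by CYP1A2 from a pro-luciferin substrate; series mostly up to about 37 µM; % is set by controls: 0 for no effect and ±100 for the full control effect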
# Summary of the method: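 In this quantitative HTS, inhibition of recombinant human CYP1A2 was measured as loss of luciferin-derived luminescence. Turnover ran 30-45 min at RT after NADPH regeneration solution was added.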
# [13] = qHTS Counterscreen for compound interference against the NCATS DSHEA and TCM libraries (AID 1919978); settings: firefly luciferase detection reagent interference, luminescence; note: % of control where 0% means no effect
# Summary of the method: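 Read-out is luminescence after 30 min at RT with luciferin detection reagent. Before that, compounds (19.5 nM to 39.8 uM final) sat 15 min at RT with 1 uM D-luciferin or 100 mM potassium phosphate buffer. PTC124 served as intraplate control.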
# [14] = Dual reporter qHTS for agonist of Pregnane X Receptor (hPXR) against the NCATS DSHEA and TCM libraries: Fluorescence readout (AID 1920058); note: 0% is about no effect
# Summary of the method: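 Measures viability of the PXR reporter HepG2 line by protease-substrate fluorescence (405/540 nm), taken 1 h after CellTiter-Fluor addition. Substances are tested as concentration series over a ~24 h exposure, with rifampicin as agonist control.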
# [15] = molecular target: Nuclear receptor subfamily 1 group I member 2 (Homo sapiens) (UniProt O75469); assay: Dual reporter qHTS for agonist of Pregnane X Receptor (hPXR) against the NCATS DSHEA and TCM libraries: Luminescence readout (AID 1920059); note: 0% is about no effect
# Summary of the method: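 hPXR-LucHepG2 cells in phenol red-free DMEM with 5% charcoal-stripped FBS, 2000 cells/well, attached 5 h, then exposed 24 h at 37C to compounds; rifampicin as positive agonist control (2.8 nM–92 uM). Luciferase luminescence read.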
# [16] = molecular target: Nuclear receptor subfamily 1 group I member 2 (Homo sapiens) (UniProt O75469); assay: Dual reporter qHTS for antagonist of Pregnane X Receptor (hPXR) against the NCATS DSHEA and TCM libraries: Luminescence Readout (AID 1920060);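 note: HepG2 cells carrying hPXR luciferase reporter stimulated with rifampicin at 2 µM; 0% is about no effect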
# Summary of the method: (§2)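 Antagonist mode: rifampicin 2 uM final co-added with compounds to hPXR-LucHepG2 cells for 24 h at 37C. Viability by CellTiter-Fluor, Ex/Em 405/540 nm, 1 h; reporter by ONE-Glo luminescence.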
# [17] = Dual reporter qHTS for antagonist of Pregnane X Receptor (hPXR) against the NCATS DSHEA and TCM libraries: Fluorescence Readout (AID 1920061); note: 0% is about no effect
# Summary of the method: as §2
# [18] = measured here: PEO1 parental Z-AUC
# [19] = TFE3-RCC UOK109 viability, measured here: UOK109 Z-AUC
# [20] = TFE3-RCC viability, measured here: UOK124 Z-AUC
# [21] = TFE3-RCC viability, measured here: UOK145 Z-AUC
# Sequence of Nuclear receptor subfamily 1 group I member 2 (Homo sapiens) (O75469 whole entry, looked up): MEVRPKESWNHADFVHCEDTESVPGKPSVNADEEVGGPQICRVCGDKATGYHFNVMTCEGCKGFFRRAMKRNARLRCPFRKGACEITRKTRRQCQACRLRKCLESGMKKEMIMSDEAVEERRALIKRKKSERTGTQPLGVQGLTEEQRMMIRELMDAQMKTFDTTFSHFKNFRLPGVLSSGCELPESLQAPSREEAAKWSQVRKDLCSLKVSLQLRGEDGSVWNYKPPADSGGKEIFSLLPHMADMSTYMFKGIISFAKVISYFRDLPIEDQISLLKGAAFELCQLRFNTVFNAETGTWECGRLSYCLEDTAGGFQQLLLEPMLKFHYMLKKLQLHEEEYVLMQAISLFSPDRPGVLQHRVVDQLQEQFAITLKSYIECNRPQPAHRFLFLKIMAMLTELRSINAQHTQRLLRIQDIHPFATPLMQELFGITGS
# Sequence of Cytochrome P450 2D6 (Homo sapiens) (P10635 whole entry, looked up): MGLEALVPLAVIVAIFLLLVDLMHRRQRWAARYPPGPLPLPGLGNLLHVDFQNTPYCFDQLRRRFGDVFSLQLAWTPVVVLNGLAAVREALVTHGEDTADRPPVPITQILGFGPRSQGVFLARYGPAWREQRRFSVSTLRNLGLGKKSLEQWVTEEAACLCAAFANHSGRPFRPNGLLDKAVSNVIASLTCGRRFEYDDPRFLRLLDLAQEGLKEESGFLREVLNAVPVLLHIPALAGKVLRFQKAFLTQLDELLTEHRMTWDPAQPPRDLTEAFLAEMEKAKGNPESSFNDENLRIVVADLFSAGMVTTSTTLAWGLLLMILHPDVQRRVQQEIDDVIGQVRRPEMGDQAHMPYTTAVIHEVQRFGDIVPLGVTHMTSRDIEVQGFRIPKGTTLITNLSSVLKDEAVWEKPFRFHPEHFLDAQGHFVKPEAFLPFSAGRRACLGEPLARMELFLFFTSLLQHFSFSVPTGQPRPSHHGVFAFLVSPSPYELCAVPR
# Sequence of Cytochrome P450 1A2 (Homo sapiens) (P05177 whole entry, looked up): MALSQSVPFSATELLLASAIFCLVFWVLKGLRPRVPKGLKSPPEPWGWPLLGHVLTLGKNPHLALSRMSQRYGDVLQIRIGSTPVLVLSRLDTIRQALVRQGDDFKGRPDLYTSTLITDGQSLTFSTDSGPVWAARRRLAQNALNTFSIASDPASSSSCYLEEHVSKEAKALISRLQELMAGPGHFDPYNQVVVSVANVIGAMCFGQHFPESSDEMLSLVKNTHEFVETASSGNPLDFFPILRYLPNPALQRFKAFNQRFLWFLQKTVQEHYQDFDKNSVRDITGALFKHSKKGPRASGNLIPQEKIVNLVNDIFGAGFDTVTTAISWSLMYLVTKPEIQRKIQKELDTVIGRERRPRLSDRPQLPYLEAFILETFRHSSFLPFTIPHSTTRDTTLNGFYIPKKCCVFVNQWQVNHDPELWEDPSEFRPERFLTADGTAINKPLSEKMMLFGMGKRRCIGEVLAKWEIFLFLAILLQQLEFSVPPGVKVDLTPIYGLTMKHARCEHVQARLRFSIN
# Sequence of Cytochrome P450 2C19 (Homo sapiens) (P33261 whole entry, looked up): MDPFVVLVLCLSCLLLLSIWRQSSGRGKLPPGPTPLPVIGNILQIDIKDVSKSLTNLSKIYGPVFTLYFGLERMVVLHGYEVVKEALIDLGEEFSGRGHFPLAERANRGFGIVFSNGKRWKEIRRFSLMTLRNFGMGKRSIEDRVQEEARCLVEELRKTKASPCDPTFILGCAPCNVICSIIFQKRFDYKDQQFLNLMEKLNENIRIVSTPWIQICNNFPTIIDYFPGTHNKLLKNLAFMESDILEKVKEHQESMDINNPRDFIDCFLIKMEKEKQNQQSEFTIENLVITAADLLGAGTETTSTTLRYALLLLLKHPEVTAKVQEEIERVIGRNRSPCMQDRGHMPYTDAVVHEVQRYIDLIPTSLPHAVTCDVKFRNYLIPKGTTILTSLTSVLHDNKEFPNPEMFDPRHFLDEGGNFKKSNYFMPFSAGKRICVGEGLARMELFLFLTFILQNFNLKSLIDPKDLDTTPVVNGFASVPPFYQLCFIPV
smiles,measurement,setting,value
N=C(N)c1ccc(OCCCCCOc2ccc(C(=N)N)cc2)cc1,Potency,[1],5.9 µM (active)
same,Potency,[2],5.9 µM (active)
same,Potency,[3],5.9 µM (active)
same,Z-AUC,[4],0.0445 (inactive)
same,Z-AUC,[4]; [18],-0.0701
same,Z-AUC,[4]; measured here: PEO4 Z-AUC,0.016
CC1CC2C3CCC4=CC(=O)C=C[C@]4(C)[C@@]3(F)[C@@H](O)C[C@]2(C)[C@@]1(O)C(=O)CO (some centres undefined),Potency,[1],inactive
same,Potency,[2],0.118 µM (active)
same,Potency,[3],0.0296 µM (active)
same,Potency,[5],inactive
same,Potency,[6],inactive
same,z-score,[7]; [19],0.936
same,z-score,[7]; [20],0.693
same,z-score,[7]; [21],0.527
Cn1nnc2c(C(N)=O)ncn2c1=O,Potency,[1],inactive
same,Potency,[2],inactive
same,Potency,[3],inactive
same,Potency,[5],inactive
same,Potency,[8],inactive
same,Z-AUC,[4],1.52 (inactive)
same,Z-AUC,[4]; [18],1.36
same,Z-AUC,[4]; measured here: PEO4 Z-AUC,1.39
same,z-score,[7]; [19],0.106
same,z-score,[7]; [20],0.527
same,z-score,[7]; [21],0.42
CCCN[C@H]1CCc2nc(N)sc2C1,Potency,[1],inactive
same,Potency,[2],inactive
same,Potency,[3],inactive
same,Potency,[5],inactive
same,Potency,[8],inactive
same,Z-AUC,[4],-0.0876 (inactive)
same,Z-AUC,[4]; [18],-1.06
same,Z-AUC,[4]; measured here: PEO4 Z-AUC,-0.574
same,z-score,[7]; [19],0.498
same,z-score,[7]; [20],0.618
same,z-score,[7]; [21],0.718
NNC(=O)c1ccncc1,Potency,[1],inactive
same,Potency,[2],inactive
same,Potency,[3],inactive
same,Potency,[5],inactive
same,Potency,[8],inactive
same,Potency,[9],inactive
same,Potency,[10],12.6 µM (active)
same,Potency,[11],inactive
same,outcome,[12],inactive
same,max response,[13],1.88% (inactive)
same,outcome,[14],inactive
same,outcome,[15],inactive
same,outcome,[16],inactive
same,outcome,[17],inactive
same,Z-AUC,[4],0.416 (inactive)
same,Z-AUC,[4]; [18],1.78
same,Z-AUC,[4]; measured here: PEO4 Z-AUC,1.56
same,z-score,[7]; [19],1.86
same,z-score,[7]; [20],0.222
same,z-score,[7]; [21],0.436
N[C@@H](C(=O)N[C@@H]1C(=O)N2C(C(=O)O)=C(Cl)CS[C@H]12)c1ccccc1,Potency,[1],inactive
same,Potency,[2],inactive
same,Potency,[3],inactive
same,Potency,[5],inactive
same,z-score,[7]; [19],1.18
same,z-score,[7]; [20],0.137
same,z-score,[7]; [21],0.843
O=C(O)c1cn(C2CC2)c2cc(N3CCNCC3)c(F)cc2c1=O,Potency,[1],inactive
same,Potency,[2],inactive
same,Potency,[3],inactive
same,Potency,[5],inactive
same,Potency,[8],inactive
same,Potency,[6],inactive
same,Z-AUC,[4],0.135 (inactive)
same,Z-AUC,[4]; [18],0.154
same,Z-AUC,[4]; measured here: PEO4 Z-AUC,0.682
same,z-score,[7]; [19],1.77
same,z-score,[7]; [20],0.661
same,z-score,[7]; [21],1.11
CCN(CC)CCn1c(=O)c(Cc2ccc(OC)cc2)nc2ccccc21,Potency,[1],inactive
same,Potency,[2],inactive
same,Potency,[3],inactive
same,Potency,[5],inactive
same,Potency,[8],inactive
same,Z-AUC,[4],0.658 (inactive)
same,Z-AUC,[4]; [18],1.23
same,Z-AUC,[4]; measured here: PEO4 Z-AUC,1.19
same,z-score,[7]; [19],0.411
same,z-score,[7]; [20],0.577
same,z-score,[7]; [21],0.628
NC(=O)c1cccc(N)c1,Potency,[1],inactive
same,Potency,[2],inactive
same,Potency,[3],inactive
same,Potency,[5],inactive
same,Potency,[8],inactive
same,Z-AUC,[4],1.42 (inactive)
same,Z-AUC,[4]; [18],1.33
same,Z-AUC,[4]; measured here: PEO4 Z-AUC,0.943
